High-throughput results: PubChem, several laboratories
The list is not random: actives were taken first. Their share in the collection is about 2.1%.
PfHsp40 yeast = compounds rescuing yeast from Plasmodium falciparum HSP40 toxicity | 340,000 tested, 0.68% active | growth rescue, % at 12.5 µM | S. cerevisiae expressing PfHsp40, growth rescue, ATP luminescence | AID 504582; in the data active = growth rescue above about 28%, passing the limit was not always enough;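 also: yeast W303a lacking pdr1 and pdr3 grown in galactose medium; growth measured after three days at 30 °C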
MazF activator = increases E. coli MazEF RNase cleavage of RNA. P0AE70. FAM/BHQ RNA-DNA oligo cleavage fluorescence, 5 h. activation, % at 20 µM. 350,000 tested, 0.32% active; in the data active = activation above about 50%
Target sequence (P0AE70 whole entry, looked up): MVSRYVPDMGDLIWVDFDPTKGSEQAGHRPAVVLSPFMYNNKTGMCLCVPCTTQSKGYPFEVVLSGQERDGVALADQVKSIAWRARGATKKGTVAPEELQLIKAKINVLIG
PrPC TRFRET = reduces human prion protein on the cell surface; AID 720596; 370,000 tested, 0.43% active; cell surface PrPC, TR-FRET read-out; inhibition, % at 13.8 µM; in the data active = inhibition above about 24%; also: 0% = median of the test wells and 100% = reference compound wells
PrP 5UTR inh = inhibition of PrP 5' UTR reporter expression. cell-based PrP 5' UTR mRNA reporter, plate reader. inhibition, % (test concentration not listed). 340,000 tested, 0.35% active. AID 488862; in the data active = inhibition above about 52%; also: 0 = median of the neutral control wells
DUSP3 inh = DUSP3 (human) phosphatase inhibition; P51452; recombinant VHR phosphatase, pNPP absorbance; inhibition, % at 13.3 µM; 290,000 tested, 0.52% active; AID 1654; in the data active = inhibition above about 50%
Target sequence (P51452 whole entry, looked up): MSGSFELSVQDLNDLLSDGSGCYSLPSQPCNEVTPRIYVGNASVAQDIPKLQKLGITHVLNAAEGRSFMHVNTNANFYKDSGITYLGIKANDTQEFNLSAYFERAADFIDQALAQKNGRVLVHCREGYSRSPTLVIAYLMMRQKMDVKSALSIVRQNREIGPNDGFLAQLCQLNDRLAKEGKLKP
BJeLR lethal = kills HRASV12-expressing BJeLR cells | 300,000 tested, 0.17% active | BJeLR (HRASV12) viability, CellTiter-Glo ATP luminescence, 48 h | inhibition, % (test concentration not listed); in the data active = inhibition above about 50%
* = called active by the depositor; x = no result shown; + = active, no number.

SMILES | PfHsp40 yeast | MazF activator | PrPC TRFRET | PrP 5UTR inh | DUSP3 inh | BJeLR lethal
Clc1ccc(/C=N/Nc2nn[nH]n2)cc1 | 0 | -7 | -3 | -10 | 54* | -6
C=C1C(=O)O[C@@H]2C[C@@H](C)[C@H]3C=CC(=O)[C@]3(O)C[C@@H]12 | 0 | 3 | -10 | -7 | 15 | 66*
COc1ccc(CNC(=O)[C@]2(C)CCC[C@@]3(C)C4CC[C@@]5(C)C[C@]4(CCC32)CC5=O)cc1 (stereo partly drawn) | 162* | 2 | 3 | -12 | x | x
COc1ccc(S(=O)(=O)Nc2ccccn2)cc1 | 1 | 5 | -8 | -14 | -8 | -4
O=C(NC1=NCCS1)c1ccc([N+](=O)[O-])cc1Cl | x | 4 | -31 | -18 | 20 | 8
CC(C)c1cc(=O)oc2c3c4c(cc12)CCCN4CCC3 | -1 | 88* | -21 | -6 | 18 | -6
Cc1ccc(C)c(N2CCN(C3C(=O)Nc4ccccc4-n4nnnc43)CC2)c1 (stereo not drawn) | x | x | -4 | x | x | x
CNc1ncnc(Sc2nc(N)nc3nc[nH]c23)c1[N+](=O)[O-] | 0 | 6 | -12 | 15 | x | x
Cc1cc(C)n(CCNc2nc3nonc3nc2N2CCCCC2)n1 | -2 | 4 | -5 | -9 | 22 | -15
O=C1Nc2ccccc2/C1=C/c1cnc[nH]1 | -1 | 2 | -17 | 10 | 33 | -4
CC(=O)Nc1ccc(C(=O)NC(C)c2ccc(-n3ccnc3)cc2)cc1 (stereo not drawn) | 1 | 5 | -4 | 0 | 53* | -1
O=C(CSc1nnc(-c2ccccc2O)n1Cc1ccccc1)NNC(=O)c1ccccc1O | 305* | -1 | 0 | -13 | -5 | -3
O=C(CNS(=O)(=O)c1ccc(Br)cc1)NC1CCCC1 | -2 | -5 | 3 | 0 | 19 | 6
CCCCN(C)S(=O)(=O)c1cc2c3c(c1)CCC(=O)N3CCC2 | 0 | 3 | 8 | -20 | 56* | 0
COc1ccc(OCC(O)COc2ccc(C(=O)O)cc2)cc1 (stereo not drawn) | -1 | 11 | 1 | -56 | 51* | -10
Cc1c(Cl)cccc1NS(=O)(=O)c1ccc2c(c1)C1C=CCC1C(c1ccc(C(=O)O)cc1)N2 (stereo not drawn) | 35* | -6 | x | -32 | 46 | x
CCc1cccc(NC(=O)c2cc(S(=O)(=O)N3CCCCC3)ccc2N2CCOCC2)c1 | x | 1 | 2 | x | x | x
Oc1c(CN2CCN(c3ccccc3)CC2)cc(Br)c2cccnc12 | 1 | -2 | 0 | 31 | 11 | 77*
CC(C)(C)OC(=O)N1CC=C2C(C#N)=C(N)C(C#N)(C#N)[C@H](c3cccnc3)[C@H]2C1 | 1 | 125* | 3 | -30 | 8 | -2
O=S(=O)(Nc1cccc2c1CCCC2)c1ccc(Cl)cc1 | 42* | 4 | 2 | -4 | -3 | -3
Cc1ccc(S(=O)(=O)N2O[C@@H](c3ccccc3)C[C@H]2CON2C(C)(C)CCCC2(C)C)cc1 | x | x | 6 | x | x | x
N#CC(C(=O)NCc1ccccc1)c1nc2ccccc2nc1N1CCCC1 (stereo not drawn) | -1 | + | 0 | -9 | 14 | -13
CC(C)(C)n1cnc2cc(NC(=O)c3ccccc3)ccc21 | 0 | 7 | 8 | -48 | 46 | 0
CCN(C(=O)CSc1nnc(C)n1-c1cccc(C)c1)C1CCS(=O)(=O)C1 (stereo not drawn) | 1 | -1 | 1 | -11 | x | x
O=C(Oc1cccc(C(=S)N2CCOCC2)c1)c1ccc([N+](=O)[O-])cc1[N+](=O)[O-] | 44* | 1 | -12 | -12 | 23 | -3
CCOC(=O)N1CCN(C(=O)C[C@H]2C[C@@]3(C(=O)OC)C(=C[C@H](C4CCCC4)O[C@@H]3C)N(Cc3ccc(Cl)cc3Cl)C2=O)CC1 | x | x | -1 | x | x | x
COc1ccc(C(=O)CSc2nnc(CNC(=O)c3ccccc3)o2)cc1 | 1 | -4 | -1 | -16 | -9 | 9
COc1ccc(CN2CCC(N3CC(C)OC(C)C3)CC2)c(OC)c1OC (stereo not drawn) | 0 | 9 | -9 | -14 | 1 | 0
COc1ccc(-c2c(C#CC(C)(C)O)c3ccccc3n2C)cc1 | 0 | -2 | -5 | -13 | x | x
CCN(CC)C(=O)c1[nH]cnc1C(=O)NCC(=O)OCc1ccccc1 | -1 | 3 | -4 | -8 | 13 | 7
